# Reference: PubChem BioAssay (NCI)
# This is part of a sample that, as a whole, favours compounds with a hit. Of some 83,000 tested, about 20% had one in any assay.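 A percent growth of 40 corresponds to 60% growth inhibition; 0 means no net growth; -100 means all cells died. Active threshold: below 10.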 A number with no mark means an inactive call. Activity calls are given as the source filed them.
# Tested on: HL-60(TB) leukemia
# Test: NCI-60 one-dose screen, 48 h (100 = growth as untreated, 0 = no growth, -100 = all killed)
# Conditions: 10 µM unless noted
row,Structure (SMILES),growth
1,CCOC(=O)/C=C/c1ccc([N+](=O)[O-])o1,-4.64% (active)
2,N#Cc1cnn(-c2nc3c(Cl)cccc3s2)c1N,97.7%
3,CCSc1ccc2c(c1)N(CCCN1CCN(C)CC1)c1ccccc1S2,37.1%
4,C=C1CCC2C3(C)COC(c4ccc(NC(C)=O)cc4)OC3CCC2(C)C1C/C=C1/C(=O)OCC1O (stereo not given),32.8%
5,Cc1ccc2c(n1)C(=O)C(Br)=C(CC(C)C)C2=O,58.4%
6,CC(C)(C)[Si](C)(C)OC1[C@@H](O[Si](C)(C)C(C)(C)C)[C@@H](CNC(=O)NC(=O)NC(=O)CCl)O[C@H]1n1cnc2c(NC(=O)Nc3ccccc3)ncnc21 (stereo not given in full),19.7%
7,CCc1ccc2c(c1)N(CCO)C1=C(C(=O)OC1)C2c1cccc(Cl)c1 (stereo not given),-19.4% (active)
8,Nc1c(C(=O)Nc2cccc3ccncc23)sc2nc3c(cc12)C(=O)CCC3,14.7%
9,N#Cc1ncc(-c2ccc(C(F)(F)F)cc2)c(NC2CCCCCC2)n1,6.7% (active)
10,COc1ccc([C@H]2c3cc(OC)c(OC)cc3C=C(C=O)C2CO)cc1OC (stereo not given in full),-13.9% (active)
11,N#Cc1c(Cl)nc(SCC2CO2)nc1-c1ccccc1 (stereo not given),105%
12,CCOc1ccc2nc(C)cc(Nc3ccc(Br)cc3)c2c1,107%
13,CC(=O)OC1/C=C\CC/C=C\C1 (stereo not given),101%
14,C=C1C(=O)O[C@H]2[C@H]1CC/C(C=Nc1ccc(C(F)(F)F)cc1N)=C\CC[C@@]1(C)O[C@@H]21,-7.77% (active)
15,CC1(C)OC2C(CO)OC(n3ccc(=O)[nH]c3=O)C2O1 (stereo not given),105%
16,CCSc1sc(-c2ccc(C)cc2)nc1[P+](c1ccccc1)(c1ccccc1)c1ccccc1,-47% (active)
17,O=C/C=C/c1ccc([N+](=O)[O-])cc1Cl,82.6%
18,COc1c(Cl)c2c(c(OC)c1OC)-c1ccc(SC)c(=O)cc1[C@@H](NC(=O)OCC(F)(F)F)CC2,-35.4% (active)
19,O=c1oc2ccc(Br)cc2c(=O)n1-c1ccc(F)cc1F,-1.95% (active)
20,O=C(NCCCl)Nc1ncccc1OCc1ccccc1,90%

row,Structure (SMILES),growth
1,c1ccc2oc(-c3cnc4nonc4n3)cc2c1,90.9%
2,C[C@]12CCc3nc(Nc4ccc(O)cc4)sc3C1=CC[C@@H]1[C@@H]2CC[C@]2(C)/C(=N/NC(N)=S)CC[C@@H]12,-4.61% (active)
3,Cc1nc2cccc(NCCCCC(=O)NO)c2c(=O)n1-c1ccccc1,42.8%
4,O=c1c2cccc(F)c2sc2c(NCCCNCCO)nc3ccccc3c12,-6.55% (active)
5,COc1ccc(-c2nc(SCC(=O)Nc3ccc(C(=O)/C=C/c4ccc(Cl)cc4)cc3)[nH]c(=O)c2C#N)cc1,105%
6,COc1cc(/C=C/C(=O)/C=C/c2ccc(-n3ccnc3)cc2)ccc1O,36.2%
7,CC(=O)c1c(C)nc2ccccc2c1/C=C/c1cccc(C)c1,28.2%
8,C=C1C(=O)O[C@H]2[C@H]1CC/C(COC(=O)C(=O)c1c[nH]c3ccccc13)=C\CC[C@@]1(C)O[C@@H]21,-46.5% (active)
9,O=C1OCC2=C1C(c1cccc(F)c1)c1cc3c(cc1N2CCO)OCCO3 (stereo not given),-34.5% (active)
10,COc1ccc(C2CC(c3ccccc3)=Nc3ccccc3S2)cc1 (stereo not given),85.7%
11,COc1ccccc1NC(=O)OCC12COCN1COC2,102%
12,CC(C)(C)c1nn(-c2ccccc2)c2c1COCN2Cc1ccc(Cl)cc1,43.5%
13,COC(=O)c1c(C)nc(C)c2c1C(=O)C(Br)=C(NCc1ccccc1)C2=O,-30.9% (active)
14,CN1CCN(c2cc(Nc3cc(C4CC4)[nH]n3)nc(Nc3ccc(CC(=O)NCc4cccc(F)c4)cc3)n2)CC1,19.9%
15,CCO/C=C1\SC(=S)N(c2cccc(O)c2)C1=O,100%
16,COc1cc(C2CC(c3ccc(SC)cc3)=NN2C(C)=O)cc(OC)c1OC (stereo not given),17.6%
17,COCc1nc2ccccc2[nH]1,96.5%
18,Nc1ccccc1NC(=O)c1ccc(CSc2nc(N3CCOCC3)c3cccn3n2)cc1,-19.4% (active)
19,COc1ccc(NC(=O)c2ccc(NC3=C(c4ccc(Cl)cc4)C(=O)NC3=O)cc2)cc1,80.3%
20,N#Cc1c(N)nc(-c2cc(F)cc(C(F)(F)F)c2)nc1-c1ccccc1F,92.8%
